Compound activity from PubChem.
Only a selection was taken, and hits are over-represented in it overall.
Pf Dd2 growth: blocks in vitro growth of P. falciparum Dd2; Potency, µM (doses to about 28.9 µM), inactives show at the highest dose activity, negative = inhibition, actives largely listed as inhibitors; hit rate 4.3% among 120,000; AID 1347417; P. falciparum Dd2 growth, SYBR Green, 72 h; active = well fitted inhibition curve with a large enough effect;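 also: plate controls were DMSO vehicle for no effect and reference drug for full effect; nearly all actives have a fitted effect of over 65% in size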
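Infected erythrocytes (Dd2, 0.3% parasitemia, 2.5% hematocrit final) are added to compound in RPMI-1640/Albumax II medium, grown 72 h at 37C in low oxygen, then lysed with saponin/Triton-X containing SYBR Green and read by fluorescence.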
Starred values were filed as active, the others as inactive; i = inactive; [ ] = dose if it differs, or a comment. Potency is read from the fitted curve at half-maximal effect.

SMILES | Pf Dd2 growth
Cc1ccc(C2=NC3(CCN(C(=O)c4ccccc4C)CC3)ON2)cc1 | 6.31µM*
O=C(CN1C(=O)NC2(CCS(=O)(=O)CC2)C1=O)Nc1ccc(F)cc1F | 0.9%
CCCn1c(C)cnc1CC1CCN(C(=O)c2ccccn2)C1 (centres undefined) | 18.7%
Cc1ccc(OCCC2CCN(C(=O)Cc3c[nH]c4ccccc34)C2)cc1 (centres undefined) | -13.3%
COCCN1C(=O)c2ccccc2C(C(=O)Nc2nc3ccccc3s2)C12CCCCC2 (centres undefined) | 2.51µM*
CCC(Sc1nc2ccccc2c2nc(CCc3c(C)n[nH]c3C)nn12)C(=O)Nc1ccc(F)cc1 (centres undefined) | 7.94µM*
O=C(Nc1ccccc1)N1CC(n2cc(C(=O)N3CCOCC3)nn2)C1 | 24.0%
CC1=C[C@@H](CN(C)CCO)[C@H](C(C)C)C[C@H]1Cc1nnc(-c2ccc(C)cc2)o1 | 10µM*
COc1ccc(CN(C)Cc2ccc(-c3ccccc3)cc2)cc1 | i
COc1ccc(-c2nc3c(c(SCC(=O)Nc4ccccc4OC)n2)Cc2cccc(C)c2O3)cc1 | 11.2µM*
Cc1cc(S(=O)(=O)NCCc2noc(-c3ccccc3)n2)ccc1Cl | i
Cc1oc2c(c1C(=O)NC1CCCN(c3ncccn3)C1)C(=O)CCC2 (centres undefined) | -20.7%
O=C(c1ccc2cccc(F)c2n1)N1CCN(C(=O)C2CCCCC2)CC1 | 2.7%
CSc1ccc(NC(=O)c2cc(-c3ccc[nH]3)n[nH]2)cc1 | 12.6µM*
CN(C)C(=O)c1ccc2ccnn2c1 | 23.2%[44.1 µM]
CCC(=O)N1CCc2cc(Br)cc(S(=O)(=O)N3CCCC(C(=O)NCc4ccc(OC)cc4)C3)c21 (centres undefined) | -3.0%
CN1CCN(c2cc(=O)c3ccnc(-c4ccc(F)cc4)c3o2)CC1 | i
Cc1cc(Cl)ccc1-c1ccc(C=O)cc1 | 10.7%[44.1 µM]
COc1ccc(NC(=O)Cn2cccc2-c2nc(-c3ccc(F)cc3)no2)cc1 | 2.51µM*
COc1ccc(-c2cnc(NC(=O)Cc3ccccc3)c3c2CCO3)cn1 | 16.5%[44.1 µM]
O=C1Nc2ccccc2CC12CN(CC1CCNC1)C2 (centres undefined) | 19.2%[44.1 µM]
CN1CC(=O)N(C2CCCNCC2)Cc2c1ncnc2N1CCC(N2CCOCC2)CC1 (centres undefined) | 8.6%
COc1ccccc1N1CCN(c2ncncc2-c2nc(-c3ccccc3)no2)CC1 | -1.8%
Cc1cc(C(=O)N2CCCn3nc(CCC(=O)O)cc3C2)c2c(C)noc2n1 | -0.7%
CCOC(=O)c1cc(-c2ccc(OC)cc2)n(CCC(=O)NCc2ccc(OC)cc2)c1C | 3.98µM*
SMILES | Pf Dd2 growth
O=C(COc1ccccc1)N1CC[C@H]2COC(=O)N2c2cc(F)ccc2C1 | -4.5%[44.1 µM]
CCN1CCN(C(=O)Cn2ncc3c4ccccc4n(Cc4ccccc4F)c3c2=O)CC1 | 11.2µM*
Cc1cc(F)ccc1-c1cccc(COc2cnc3c(ccn3CC(=O)O)c2)c1 | i
Cc1ccc(CN(Cc2ccco2)C(=O)COc2ccccc2C)cc1 | i
Cc1cc2nc3n(c(=O)c2n1CC(=O)N1CCN(c2ccccc2)CC1)CCCCC3 | i
CN1C(=O)[C@@H]2C[C@@H](CN2Cc2ccccc2)Oc2ccccc21 | i
O=C1[C@@H]2C[C@@H](O)CN2C2(CN(Cc3cccnc3)C2)C(=O)N1Cc1cccc(Cl)c1 | i
CC1CCN(C(=O)CSc2nc(-c3ccc(C(C)C)cc3)no2)CC1 | 0.891µM*
Cc1cnc(C2CCC2)n1CC1CCN(C(=O)Cc2cccnc2)CC1 | 4.3%
Cc1nn(C)c2nc(N3CCCCC3CN3CCOCC3)sc12 (centres undefined) | -0.3%
N#Cc1ccccc1CN1CCc2nc(N3CCOCC3)[nH]c(=O)c2CC1 | -16.9%[5.79 µM]
COc1cccc(CNC(=O)CN2CCCN(Cc3ccccc3)S2(=O)=O)c1 | 17.2%
CC(Cc1ccc2c(c1)OCO2)CN1CCC(CO)(CN2CCCC2)CC1 (centres undefined) | 5.01µM*
Cc1nn(C)c2nc(N3CCC(C#N)(c4ccccc4)CC3)sc12 | -26.4%
Cc1ccc(NC(=O)N2CCN(c3nnnn3-c3cccc(C(F)(F)F)c3)CC2)cc1F | 7.94µM*
O=[S+]([O-])(c1cccc(C(F)(F)F)c1)N1CC(Oc2ccc(F)c(F)c2)C1 | 7.6%
COc1cc(Cl)c(C)cc1NC(=O)CN1C(=O)C(c2ccccc2)=NC12CCCC2 | 11.2µM*
O=C(NC1CCCN(c2cc(-c3ccc(F)cc3)[nH]n2)C1)c1ccc(Br)o1 (centres undefined) | i
N#Cc1ccc(C(=O)N[C@H]2[C@H](O)[C@H](O)C[C@@H]2c2cccnc2)cc1 | 29.2%[44.1 µM]
COCCNC(=O)c1nc2c(o1)CCN(Cc1ccc(OC)cc1)CC2 | -15.9%[44.1 µM]
COC1CCOC2(CCN(S(=O)(=O)c3ccccc3)CC2)C1 (centres undefined) | 24.1%
COc1ccc(N2CC(C(=O)NCCc3ccc(F)cc3)NC2=O)cc1 (centres undefined) | -17.0%
Cc1cccc(-c2ccccc2C(=O)N2CCC3(CCCN(C)C3=O)C2)c1 (centres undefined) | -5.9%
O=C(Nc1ccc(=O)n2c1[C@@H]1C[C@@H](CN(S(=O)(=O)c3ccccc3)C1)C2)c1ccc2c(c1)OCO2 | -27.5%
Cc1cccc(N2CCN(c3nc4ccccc4c4nc(-c5ccccc5)nn34)CC2)c1C | 22.9%
SMILES | Pf Dd2 growth
O=C(Nc1cccc(C(F)(F)F)c1)c1cc2ccc3cccnc3c2[nH]1 | 29.8%
CC(C)(CC(=O)O)CC(=O)N[C@H]1C[C@H]2C(=O)Nc3ccc(/C=C/c4ccccc4)cc3C(=O)N2C1 | 25.8%
CCn1ccc(C(=O)N2CCCC(c3nc(-c4ccccc4)no3)CCNC(=O)CC2)n1 (centres undefined) | i
CCCCCOC(=O)c1ccc(Nc2nc(C(=O)OCC)nc3ccccc23)cc1 | 5.2%
O=C(COc1ccc(-c2nnc3n2CCCC3)cc1)Nc1ccc(F)cc1 | 5.62µM*
O=C(N1CC(Oc2cccc(-c3nc(-c4ccccc4)no3)c2)C1)C1(c2ccccc2)CC1 | i[5.79 µM]
COc1ccc(-c2cc(C(F)(F)F)nc(SCCC(=O)Nc3ccccc3F)n2)cc1 | 27.5%
C=CCNC(=O)c1ccc2cc[nH]c2n1 | 12.7%[44.1 µM]
O=C(N[C@H]1CCN2C(=O)N(c3ccc(F)c(Cl)c3)C(=O)[C@@H]2C1)c1ccncc1 | -23.8%[44.1 µM]
COc1cccc2cc(-c3nc(-c4ccc(C)cc4)c(C)s3)c(=O)oc12 | 74.6%
CC(Oc1ccccc1)C(=O)N1CCC(n2cc(-c3nc(C4CC4)no3)nn2)C1 (centres undefined) | i
CC(=O)Nc1ccc(NC(=O)c2cccc(CN3CCCC(C#N)C3)c2)cc1 (centres undefined) | -10.0%
O=C1CCN(C(=O)CCc2ccccc2)CCCC(c2nc(-c3ccccc3)no2)CCN1 (centres undefined) | i
O=C(NCCc1ccc(Cl)cc1)c1nc(-c2ccccc2)c2ccccn12 | -6.8%
COc1ccc(CN2CCC3(CC2)NCc2ccccc2NC3=O)cc1 | -19.7%
COCCOC1CN(C2CCN(C(=O)c3ccc(OC)c(F)c3)CC2)C12CCCCC2 (centres undefined) | i
COc1cccc(C(=O)N2CCC3(CC2)OCC(C(=O)NCC(C)C)N3C(=O)c2ccc(F)cc2)c1 (centres undefined) | i
O=C(Cc1ccc2c(c1)OCO2)N1CCCn2nc(C(O)CO)cc2C1 (centres undefined) | -6.9%
COCCN1CCNc2cc(Nc3cccc(OC)c3)ncc2C1 | i
COCCN1C(=O)c2ccccc2C(C(=O)NCCC(C)C)C12CCCC2 (centres undefined) | -19.3%
COc1ccc(-n2ncc(C(=O)N3CCN(c4cc(C)ccc4C)CC3)c2C2CCN(C(=O)OC(C)(C)C)CC2)cc1 | 24.8%
